Screens as filed in PubChem BioAssay.
Rows were chosen to be rich in hits. Some 11% of all compounds tested hit in one or more screens of this group.
IMPase Li inh = qHTS Assay for Identifying the Cell-Membrane Permeable IMPase Inhibitors: Potentiation with Lithium; CHO-M1 cells, IP1 TR-FRET (IP-One), carbachol + lithium; Potency, µM (titrated, usually from 59.4 µM), for the others: top-dose activity, negative = IMPase inhibition, usual class: inhibitors; 210,000 tested, 0.35% active;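 also: IP1 builds up when IMPase is blocked and the TR-FRET signal falls; potency is read from the fitted curve at half-maximal effect; plate controls were basal vehicle for no effect and high inhibitor control for full effect; nearly all actives have a fitted effect of over 50% in size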
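IP1 accumulation measured by competitive TR-FRET in lysed CHO-M1 cells after 30 min compound exposure at 37C, with a small lithium addition to potentiate weak responses. Hill-equation AC50 from ratio and donor-channel data.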
IMPase inh = qHTS Assay for Identifying the Cell-Membrane Permeable IMPase Inhibitors; CHO-M1 cells, IP1 accumulation, HTRF TR-FRET ratio; inhibition (IP1 accumulation), % at 46.1 µM; 120,000 tested, under 10 active; AID 901, 2007; active = well fitted curve in the direction sought with a large enough effect in the signal ratio, not every such curve was filed as active; inconclusive = small, poorly fitted or top-dose-only effect, or a change in a side signal; inactive = no such curve, though single readings can be large or run the other way; the % refers to the signal ratio;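 also: cells stimulated with carbachol in lithium chloride buffer; plate controls were DMSO basal wells for no effect and reference inhibitor wells for full effect; higher means more IMPase inhibition seen as more IP1 and lower FRET ratio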
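In this qHTS, compounds (final up to 46 uM) act on CHO-M1 cells that are then activated through the M1 receptor with carbachol, in pH 7.4 buffer containing 50 mM LiCl, for 30 min. IP1 accumulation is quantified by the IP-One immunoassay.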
HPGD block = qHTS Assay for Inhibitors of HPGD (15-Hydroxyprostaglandin Dehydrogenase) | Potency, µM, inactives show top-dose activity change, negative = inhibition, most hits filed as inhibitors | 15-hydroxyprostaglandin dehydrogenase [NAD(+)] (Homo sapiens), P15428 | purified HPGD, NADH fluorescence kinetic, PGE2 substrate | 150,000 tested, 4.3% active; active = well fitted inhibition curve with a large enough effect, not every such curve was filed as active; inconclusive = small, poorly fitted or top-dose-only effect, or another doubt; inactive = no such curve, though single readings can be large or run the other way; also: potency is read from the fitted curve at half-maximal effect
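20 nM HPGD preincubated 15 min at room temperature with compound in 50 mM Tris-HCl pH 8, 0.01% Tween 20. Started with 1 mM NAD+ and 30 uM prostaglandin E2; NADH fluorescence (360/450 nm) read 5 times over 30-s intervals, last minus first.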
PNC assembly inh = High Content Assay for Compounds that inhibit the Assembly of the Perinucleolar Compartment; activity change (PNC), negative = inhibition, % at 10 µM; PC3M PTB-GFP, PNC prevalence imaging, 16 h; hits give low values; 140,000 tested, 3.1% active;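 active = readout at or below -70, meaning at least 70% loss of cells showing the perinucleolar compartment, a nuclear body marking cancer cells; inconclusive = readout between -30 and a set limit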;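 also: plate controls were DMSO wells for no effect and camptothecin positive control wells for full effect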
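Compounds are pinned in duplicate onto adhered PC3M cells stably expressing GFP-tagged PTB and incubated 16 h at 37 C. Cells are then fixed, nuclei stained with Hoechst, and PNC-positive cells counted.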
ALOX12 inhib = qHTS Assay for Inhibitors of 12-hLO (12-human lipoxygenase). Polyunsaturated fatty acid lipoxygenase ALOX12 (Homo sapiens), P18054. purified 12-hLO, xylenol orange hydroperoxide absorbance. Potency, µM (top dose mostly 57.1 µM), for the others: top-dose activity change, negative = inhibition, hits mostly inhibitors. 150,000 tested, 0.12% active; also: potency is read from the fitted curve at half-maximal effect; nearly all actives have a fitted effect of over 55% in size
Target sequence (P18054 whole entry, looked up): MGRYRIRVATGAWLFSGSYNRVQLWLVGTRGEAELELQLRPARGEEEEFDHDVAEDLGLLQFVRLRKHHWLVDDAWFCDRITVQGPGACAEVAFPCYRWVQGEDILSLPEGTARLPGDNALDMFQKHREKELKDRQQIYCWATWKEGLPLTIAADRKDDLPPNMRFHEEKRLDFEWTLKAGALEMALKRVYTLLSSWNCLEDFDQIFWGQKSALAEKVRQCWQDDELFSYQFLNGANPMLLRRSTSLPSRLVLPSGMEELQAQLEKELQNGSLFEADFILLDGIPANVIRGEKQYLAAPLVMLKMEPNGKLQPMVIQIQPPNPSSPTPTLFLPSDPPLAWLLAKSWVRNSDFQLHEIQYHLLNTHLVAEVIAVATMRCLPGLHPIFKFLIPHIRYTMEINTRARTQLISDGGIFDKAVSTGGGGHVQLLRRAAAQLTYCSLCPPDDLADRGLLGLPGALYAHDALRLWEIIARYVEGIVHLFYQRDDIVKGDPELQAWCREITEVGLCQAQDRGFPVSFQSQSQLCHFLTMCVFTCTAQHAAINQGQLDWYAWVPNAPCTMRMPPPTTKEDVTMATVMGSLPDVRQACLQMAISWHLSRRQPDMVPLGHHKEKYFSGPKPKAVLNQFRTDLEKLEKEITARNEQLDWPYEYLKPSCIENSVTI
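Hydroperoxide formation by human 12-lipoxygenase from 40 uM arachidonic acid was followed colorimetrically via ferric-xylenol orange complex, using the 573/405 nm absorbance ratio. Enzyme concentration was 150 nM, with 30 min reaction at room temperature.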
ALDH1A1 inh = qHTS Assay for Inhibitors of Aldehyde Dehydrogenase 1 (ALDH1A1); Aldehyde dehydrogenase 1A1 (Homo sapiens), P00352; Potency, µM (series often up to 75.3 µM), inactives show at the highest dose activity, negative = inhibition, usual class: inhibitors; 220,000 tested, 7.3% active; Purified ALDH1A1, NADH fluorescence, propionaldehyde substrate; AID 1030, 2008; active = well fitted inhibition curve with a large enough effect, not every such curve was filed as active; inconclusive = small, poorly fitted or top-dose-only effect, or another doubt; inactive = no such curve, though single readings can be large or run the other way;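 also: potency is read from the fitted curve at half-maximal effect; plate controls were no enzyme wells and a reference inhibitor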
Numbers without * were called inactive; u = inconclusive; x = no result shown; [ ] = another dose, or the depositor's remark. Unless noted, calls follow the shape of the dose curve; as a rule, active = well fitted curve in the direction sought with a large enough effect; inconclusive = small, poorly fitted or top-dose-only effect, or another doubt; inactive = no such curve, though single readings can be large; an effect the other way counts as inactive or inconclusive. Unless noted, % is scaled to controls: 0 for no effect and ±100 for the full control effect.

SMILES | IMPase Li inh | IMPase inh | HPGD block | PNC assembly inh | ALOX12 inhib | ALDH1A1 inh
[O-]/C(=C(\C(=S)Nc1ccc(SC(F)F)cc1)[n+]1cccc(CO)c1)c1ccc(Cl)s1 | 3.6% | x | x | x | x | u
COc1ccc(NS(=O)(=O)c2cccs2)cn1 | 2.5% | x | x | x | x | 8.6%
COCCNc1ccnc(-c2ccccc2C)n1 | 3.4% | x | x | x | x | u
CC(CC(=O)c1cccs1)CC(=O)c1cccs1 | 8.0% | 5.1 | 12.6µM* | -2.9 | -3.7% | 7.94µM*
Cc1[nH]c2ccccc2c1C(=O)COC(=O)Cn1c(C(F)(F)F)nc2ccccc21 | 8.6% | x | -6.7% | -105.2* | -5.5% | 6.1%
CC(C)c1ccc(S(=O)(=O)N2CCN(C(=S)NCc3ccco3)CC2)cc1 | -9.7% | x | 28.2µM* | -14.5 | -12.7% | -1.7%
Cc1nn(-c2ccccc2)c(C)c1NC(=O)COc1ccc(F)cc1Cl | 19.0% | x | -16.4% | -102.4* | -0.1% | u
COc1ccc2nccc(SCC(=O)O)c2c1 | 5.5% | x | -11.7% | x | -3.1%[11.4 µM] | 4.7%[13.5 µM]
Cc1c(C(=O)NCc2cccs2)oc2ccccc12 | 12.6%[38.3 µM] | 4.8 | -28.3% | 14.2 | -2.8% | 1.7%
O=C(Nc1ncc(Cc2ccc(SC(F)F)cc2)s1)c1ccc(OC(F)F)cc1 | u | x | -29.1% | -85.6* | 2.5% | u
COc1ccc2c(c1)O[C@H](c1cccc(C(F)(F)F)c1)[C@@H](O)C2=O | x | x | x | x | x | 14.4%[13.5 µM]
CCn1c(C)nc2cc(C(=O)NNC(=S)Nc3ccc(Cl)cc3Cl)ccc21 | -1.5% | 10.8 | u | 0.3 | 1.6% | 3.55µM*
COc1ccccc1-c1cc(-c2ccccc2)nc(SC(C(N)=O)c2ccccc2)c1C#N (stereo not given) | 7.94µM* | u | u | 7.8 | -5.0% | u
Cc1ccc(C(=O)COC(=O)CCC(=O)NC2CCCCC2)cc1[N+](=O)[O-] | 0.4% | x | x | x | x | -9.3%
CCn1c(SCC(=O)C(C)(C)C)nnc1-c1ccccn1 | 19.6%[38.3 µM] | -4.7 | -14.9% | -29.9 | 0.1% | 7.08µM*
C/C(=N/N=C/c1ccc(N(C)C)cc1)c1ccccc1 | -12.9% | x | -15.5% | 23.9 | 6.4% | 25.1µM*
CCOC(=O)CN1C(=O)N[C@@H](c2ccc(Br)cc2)C(C(=O)OC)=C1C | -6.8% | x | 1.3% | x | 0.5%[11.4 µM] | -3.1%[13.5 µM]
COC(=O)c1ccccc1NC(=O)/C=C/c1ccco1 | -3.1% | 2.6 | -24.3% | -9.2 | -3.8% | 25.1µM*
CCC(CC)c1nnc(NC(=O)[C@@H](NC(=O)c2cccc(C)c2)C(C)C)s1 | 3.0% | 7.0 | -9.7% | -97.3* | 0.0% | -7.5%
COC(=O)c1ccc(/C=N/OCC(=O)NC2CCCCCCC2)cc1 | 12.6%[38.3 µM] | 11.2 | 28.2µM* | 46.3 | -0.5% | -3.7%
CC(C)CC(NC(=O)OCC1c2ccccc2-c2ccccc21)C(=O)O (stereo not given) | 1.4% | x | -8.9% | x | 1.9% | 8.91µM*
COc1ccc(C(=O)N2CCC3(CCCN(Cc4nccs4)C3)CC2)cc1 | 17.8% | x | -10.7% | x | 0.4% | -3.9%
COc1cccc(C(=O)Nc2cc(C)ccc2NC(=O)COc2ccccc2)c1 | x | 0.6 | x | 19.7 | -7.0% | 14.1µM*
CCOC(=O)c1c(-c2ccc(OC)cc2)csc1NC(=O)CCN1C(=O)c2ccccc2C1=O | 1.9%[38.3 µM] | 1.7 | 28.2µM* | u | -0.1% | 35.5µM*
O=C(NC(=S)Nc1ccc(N2CCCCC2)c(Cl)c1)c1ccc2c(c1)OCCO2 | 8.4%[38.3 µM] | 7.4 | u | u | u | 10µM*
SMILES | IMPase Li inh | IMPase inh | HPGD block | PNC assembly inh | ALOX12 inhib | ALDH1A1 inh
COc1c(O)c(O)cc2c1oc1c3cc(C)ccc3oc(=O)c21 | -1.1% | x | 14.1µM* | x | u | -8.2%
COc1ccc(NC(=O)c2sc(SCc3ccccc3)nc2N)cc1 | 10.1% | -2.2 | u | u | 0.9% | 12.6µM*
COc1ccc(C2C3=C(CC(C)(C)CC3=O)OC(N)=C2[N+](=O)[O-])cc1 (stereo not given) | 3.4% | x | -12.5% | 37.0 | 1.3% | 18.9µM*
O=C(Cn1cc(C(=O)C2CCCCC2)c2ccccc21)Nc1ccccc1Cl | x | 2.7 | x | x | x | x
COc1cccc(Nc2cc(C)nc3nc(C)nn23)c1 | -7.7%[38.3 µM] | 7.5 | -11.0% | 45.3 | 0.1% | 10.4%
O=c1c(-c2ccc(Cl)cc2)c(C(F)(F)F)oc2c(CN3CCCCC3)c(O)ccc12 | x | -1.6 | x | x | x | x
CN(C)CCCC1(c2ccc(F)cc2)OCc2cc(C#N)ccc21 (stereo not given) | 9.1% | x | -0.5% | -114.6* | 1.0% | u
CC(=O)NCCc1cc2ccc(C)cc2[nH]c1=O | -4.5%[38.3 µM] | 1.9 | -19.8% | 39.2 | -10.0% | 2.4%
CO/N=C/CC(=O)c1cnc(-c2ccc(Cl)cc2)s1 | -7.1% | x | x | x | x | 3.16µM*
CCOC(=O)CCC(=O)NCc1ccc2c(c1)cc(C)n2C | -4.4%[38.3 µM] | 2.4 | u | 51.8 | -1.7% | -7.4%
CCOC(=O)Cc1csc(NC(=O)c2sc3nc4ccc(CC)cc4cc3c2N)n1 | u | -25.3 | -19.5% | u | 10µM* | 5.1%
CCC(C)c1ccc(NC(=S)NCc2cccnc2)cc1 (stereo not given) | 22.2% | -9.0 | u | -13.0 | -9.7% | 15.8µM*
O=c1c(-c2ccc(Cl)cc2)nc2cnc(N3CCOCC3)nc2n1C[C@H]1CCCO1 | 6.8% | x | x | x | x | u
CC(C)CNc1nc(N)[nH]c(=O)c1NC=O | -14.2% | x | -7.2% | x | 3.8%[11.4 µM] | 21.6%[13.5 µM]
CC(CCC#N)[N+](=O)[O-] (stereo not given) | 11.7% | x | -2.5% | x | x | 2.2%
CC1=C(C(=O)OC2CCCCC2)C(c2cccnc2)n2nnnc2N1 (stereo not given) | 7.9% | x | -28.1% | 7.2 | -7.3% | 10.5%
CCn1c(SCC(=O)Nc2ccccc2OC)nnc1-c1cnccn1 | 6.9%[38.3 µM] | -1.3 | -22.9% | -16.2 | -5.4% | 10.6%
Cc1cc(C)nc(/N=C2\NC(=O)CC(C(=O)O)N2c2ccc(Oc3ccccc3)cc2)n1 (stereo not given) | -6.4%[38.3 µM] | 0.1 | 12.6µM* | u | 1.7% | -4.8%
CCN(C(=O)CCC(=O)N(CC)c1ccccc1)c1ccccc1 | -3.4% | x | -12.6% | 20.4 | 7.6% | 4.1%
COc1ccc(C2CC(=O)N3C(=C2C#N)SCC3(O)c2ccccc2)cc1 (stereo not given) | 5.3%[38.3 µM] | 8.4 | -18.8% | 8.2 | -16.9% | u
C/C(Cn1cnc([N+](=O)[O-])n1)=N\NC(=O)c1cccc(F)c1 | 1.7% | 1.6 | 0.3% | -88.0* | 1.0% | u
